# Screening data deposited in PubChem by National Center for Advancing Translational Sciences (NCATS).
# AmpC inh det = blocks E. coli AmpC beta-lactamase in presence of detergent; hit rate 0.09% among 71,000; Potency, µM (highest dose often 28.7 µM), for inactives: top-dose activity change, negative = inhibition; AID 584; purified AmpC, nitrocefin hydrolysis with detergent; active means well fitted curve in the direction sought with a large enough effect; inconclusive means small, poorly fitted or top-dose-only effect; further: on the % scale 0 is the no-effect control and ±100 the full control effect
# Target sequence (P00811 whole entry, looked up): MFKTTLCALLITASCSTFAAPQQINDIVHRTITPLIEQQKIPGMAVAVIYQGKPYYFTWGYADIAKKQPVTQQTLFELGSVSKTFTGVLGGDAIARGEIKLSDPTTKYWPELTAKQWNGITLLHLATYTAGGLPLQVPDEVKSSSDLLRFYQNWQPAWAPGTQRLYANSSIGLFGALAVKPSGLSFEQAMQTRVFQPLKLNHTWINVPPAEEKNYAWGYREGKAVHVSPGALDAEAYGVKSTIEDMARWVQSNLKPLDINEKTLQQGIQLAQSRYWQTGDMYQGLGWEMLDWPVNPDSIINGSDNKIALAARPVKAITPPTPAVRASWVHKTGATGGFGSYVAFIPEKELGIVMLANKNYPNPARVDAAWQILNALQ
#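 E. coli AmpC (5.3 nM) in 20 mM phosphate pH 7.0 with 0.01% Triton X-100, preincubated 15 min RT with compound; nitrocefin (2 uL of 800 uM stock) hydrolysis followed by 480 nm absorbance every 20 s over 4 min.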
# AmpC inh no det = blocks E. coli AmpC beta-lactamase in absence of detergent | P00811 | AmpC nitrocefin hydrolysis, absorbance 480 nm, no detergent | Potency, µM (top dose mostly 28.7 µM), for inactives: at the top dose activity change, negative = inhibition | hit rate 1.8% among 71,000 | AID 585; further: % of control where 0% means no effect
#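 AmpC, 20 mM phosphate pH 7.0; 15 min cpd preinc, RT; start with nitrocefin (800 uM stock); A480 kinetic read, 20 s intervals, 4 min. No-enzyme wells = negative control.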
# LT uptake inh = blocks cellular internalization of anthrax lethal toxin; Cells, anthrax lethal toxin internalization, FRET ratio (460/530); hit rate 0.67% among 70,000; Potency, µM (highest dose often 40 µM), without a hit: top-dose activity change, negative = inhibition, most hits filed as inhibitors; further: on the % scale 0 is the no-effect control and ±100 the full control effect; nearly all actives have a fitted effect of over 50% in size
# SmPrx2 inh = blocks S. mansoni peroxiredoxin 2 enzymatic activity. S. mansoni Prx2 activity coupled to TGR/GSH (TGR is thioredoxin glutathione reductase), NADPH fluorescence loss, qHTS. Potency, µM. hit rate 0.07% among 65,000. AID 448
#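 Coupled assay in which S. mansoni TGR passes NADPH reducing equivalents via glutathione to Prx2, which reduces H2O2. Compounds were preincubated 15 min at room temperature with 25 nM TGR/50 nM Prx2 mix. Kinetic NADPH fluorescence loss (ex 365/em 450 nm) was monitored.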
# Active calls of the source: *; ? = inconclusive; . = not tested or not shown; [ ] = remark or other dose. Rows were chosen to be rich in hits. Some 2.4% of all compounds tested hit in one or more screens of this group. Unless noted, the call rests on the fitted dose curve. Potency means the concentration at half of the fitted maximal effect.
SMILES,AmpC inh det,AmpC inh no det,LT uptake inh,SmPrx2 inh
COc1ccc(C2CC(c3ccc(F)cc3)Nc3nc(N)nn32)cc1 (stereo not drawn),14.5%,3.98µM*[single pt active],?,>57
COc1cc2c(=O)n(Cc3ccco3)c(=O)n(CC(=O)c3ccc(Br)cc3)c2cc1OC,-2.4%,106.4%,-0.4%,>57
CC(=O)c1ccc(OCC(O)CN2CCN(Cc3ccccc3)CC2)cc1 (stereo not drawn),14.3%,3.98µM*[single pt active],-7.6%,>57
Cn1nc(CC(=O)NC2CCCCCC2)c2ccccc2c1=O,11.4%,3.16µM*[single pt active],?,>57
O=C(c1ccc(-c2nnc(-c3ccccc3)o2)cc1)N1CCCCCC1,-1.0%,77.8%,4.6%,>57
CC(=O)Nc1ccc(S(=O)(=O)NCC2CCC(C(=O)N3CCCCCC3)CC2)cc1 (stereo not drawn),-2.8%,31.9%,-6.6%,>57
COC(C(=O)Nc1cccc(F)c1)c1ccccc1 (stereo not drawn),1.2%,-4.4%,5.6%,.
O=C(c1ccc(-c2ccccc2)cc1)N1CCN(c2nc3ccccc3o2)CC1,7.8%,3.98µM*[single pt active],-9.2%,>57
Cc1c(Cl)c(S(N)(=O)=O)cc2c1=NC=NS=2(=O)O,-2.6%[5.75 µM],-5.1%[5.75 µM],-8.8%[8 µM],>57
CC(=O)Nc1ccc(S(=O)(=O)N(C2=NCC(C)S2)c2ccccc2)cc1 (stereo not drawn),-2.3%,11.2%,-22.3%,>57
Cc1ccc2c(c1)CC1(CN2C)C(=O)NC(=O)N(c2cc(C)ccc2C)C1=O (stereo not drawn),-0.4%,0.4%,-0.5%,>57
CCOC(=O)C(C)Sc1nnc(Cc2cc(=O)[nH]c(=O)[nH]2)n1-c1cccc(OC)c1 (stereo not drawn),10.4%,3.98µM*[single pt active],2.6%,>57
CCOC(=O)c1c(NC(=O)c2cc(C3CC3)on2)sc(C(C)=O)c1C,5.4%,-19.6%,0.5%,>57
Brc1ccccc1Cn1c(-c2cncs2)nc2ccccc21,11.9%,58.4%,10µM*,>57
O=C(O)[C@H]1CCCN(CCC=C(c2ccccc2)c2ccccc2)C1,0.8%,57.9%,?,>11.4
O=C(CCCCn1c(=O)[nH]c2ccccc2c1=O)N1CCN(c2ncccn2)CC1,14.4%,3.98µM*[single pt active],-8.5%,>57
COc1cccc2cc(C(=O)n3ccc(C)n3)c(=O)oc12,10µM*,10µM*,-9.4%,>57
CCOc1ccc(N(CC(=O)N2CCN(c3ccccc3)CC2)S(=O)(=O)c2c(C)noc2C)cc1,10.7%,54.9%,?,>57
O=C(NCc1ccco1)c1cc2c(s1)CSC2,11.7%,-24.6%,-13.1%,.
Cc1nn2cc(-c3ccc(Cl)cc3)nc2s1,15.1%,-8.5%,-6.7%,>57
CC(C)N(Cc1nc(-c2ccccc2)no1)C(=O)Cc1ccccc1,11.3%,3.98µM*[single pt active],-21.4%,>57
Cc1nccc2c1[nH]c1ccccc12,-1.2%,28.9%,?,>57
CCOc1ccccc1-n1nnnc1SCC(=O)Nc1cc(C)on1,-7.6%,-12.8%,-1.8%,>57
O=C(c1ccc(F)cc1)C(CN1CCOCC1)c1ccccc1 (stereo not drawn),-3.9%,42.3%,12.6µM*,.
CCOC(=O)C1CCCN(c2c(Nc3cccc(C)c3)c(=O)c2=O)C1 (stereo not drawn),12.3%,3.98µM*[single pt active],0.6%,.
SMILES,AmpC inh det,AmpC inh no det,LT uptake inh,SmPrx2 inh
CCc1ccccc1N1CC23C=CC(O2)C(C(=O)OCC(C)C)C3C1=O (stereo not drawn),8.3%,40.9%,9.1%,>57
COc1cccc(CNC(=O)CN(C)S(=O)(=O)c2cnc[nH]2)c1,10.7%,-3.7%,-3.9%,>57
CCN(CC)CCNC(=O)Cn1nc(Cc2cccnc2)c2ccccc2c1=O,12.2%,3.98µM*[single pt active],?,>57
O=C(OCC(=O)c1cccs1)c1ccc(NC(=O)c2ccco2)cc1,8.8%,15.8µM*[single pt active],-6.2%,>57
COc1ccc(-c2cc3ccccc3n2CC(O)CN2CCOCC2)cc1 (stereo not drawn),10.4%,144.4%,-3.3%,>57
Cc1ccc(C(=O)CC(C(=O)O)n2cccn2)cc1 (stereo not drawn),0.2%,-6.3%,7.9%,>57
CC(C)N(Cc1nc(-c2ccc(Cl)cc2)no1)C(=O)CCC1CCCC1,9.2%,3.98µM*[single pt active],?,>57
CCCCOC(=O)C1C2C=CC3(CN(CCc4ccccc4)C(=O)C13)O2 (stereo not drawn),11.7%,3.98µM*[single pt active],14.9%,>57
COc1ccc(NC(=O)Cn2cnc3c(cnn3-c3ccc(C)c(C)c3)c2=O)c(OC)c1,10.5%,65.0%,-8.1%,>57
COc1ccccc1-c1nnc2sc(COc3ccc(Cl)cc3Cl)nn12,-4.2%,49.0%,10µM*,>57
